This note sets out measurements from PubChem BioAssay (NCATS).

The nature of assay [1]: Cellular Toxicity (caspase-3) Hek293 (AID 664).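 Note: cells exposed to compound for 16 h at 37 °C before readout.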 The following applies: HEK293 caspase-3 activation, DMSO = 0%, 100 µM tamoxifen = 100%; at 92.2 µM (top of the series). The gist of the method: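 qHTS, HEK293 (human embryonic kidney), 16 h cpd exposure in complete medium. Caspase-3/7 activation = luminescence increase; normalized to DMSO/100 uM tamoxifen; Hill-fit AC50.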
A short description of assay [2]: Cell Viability - LYMP2-005 (AID 967).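 Note: plate controls were DMSO only for no effect and 92 µM tetraoctylammonium bromide control for full effect.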 The conditions noted are these: LYMP2-005 lymphoblastoid cell viability; series mostly up to 92.2 µM. An outline of the steps: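 LYMP2-005 human lymphoblastoid cells (2500/well) were treated with compounds for 24 h at 37 C. Intracellular ATP was then measured by CellTiter-Glo luminescence after 30 min at room temperature. AC50 values came from Hill-equation fits of qHTS concentration-response data.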

Assay [3] can be described thus: Cell Viability - LYMP2-006 (AID 978). Note: % is set by controls: 0 for no effect and ±100 for the full control effect; nearly all actives have a fitted effect of over 60% in size. The following applies: LYMP2-006 lymphoblastoid cell viability, qHTS; series mostly up to 92.2 µM. The gist of the method: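 Potency values are Hill-fit AC50s for decreases in intracellular ATP (CellTiter-Glo luminescence). LYMP2-006 lymphoblastoid cells, 2500 per well, were exposed to compound in complete culture medium for 24 hr at 37 C.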
(qHTS replaces the single test concentration by a dilution series.)

Assay [4] is described as follows: Cell Viability - LYMP1-002 - Assay at 40 hr (AID 994).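 Note: 0% = DMSO only and full inhibition = 92 µM tetraoctylammonium bromide; nearly all actives have a fitted effect of over 60% in size.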 The conditions noted are these: LYMP1-002 lymphoblastoid cell viability; series mostly up to 92.2 µM. An outline of the steps:
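Cells are plated at 2500 per well and rested 5 hr at 37 C. Compounds are added and incubated 40 hr at 37 C. CellTiter-Glo reagent is added for 30 min at room temperature before luminescence is read.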

The target of assay [5] is Estrogen receptor (Homo sapiens) (UniProt P03372). Kind of assay: qHTS assay for small molecule antagonists of estrogen receptor alpha signaling (AID 588513; active = well fitted curve in the direction sought with a large enough effect in the signal ratio, with a control signal flat, not every such curve was filed as active; the % refers to the signal ratio; note: % is set by controls: 0 for no effect and ±100 for the full control effect). The conditions noted are these: ER-alpha-UAS-bla HEK293, beta-lactamase ratio, antagonist mode; series mostly up to 76.9 µM. An outline of the steps: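 Antagonist mode: inhibition of 0.5 nM 17-beta-estradiol-driven beta-lactamase reporter in HEK 293 ER-alpha-UAS-bla cells, 18 h at 37C, CCF4 readout after 2 h at RT. Normalised to estradiol and DMSO; titration fitted to Hill.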
Chain of Estrogen receptor (Homo sapiens) (P03372 whole entry, looked up): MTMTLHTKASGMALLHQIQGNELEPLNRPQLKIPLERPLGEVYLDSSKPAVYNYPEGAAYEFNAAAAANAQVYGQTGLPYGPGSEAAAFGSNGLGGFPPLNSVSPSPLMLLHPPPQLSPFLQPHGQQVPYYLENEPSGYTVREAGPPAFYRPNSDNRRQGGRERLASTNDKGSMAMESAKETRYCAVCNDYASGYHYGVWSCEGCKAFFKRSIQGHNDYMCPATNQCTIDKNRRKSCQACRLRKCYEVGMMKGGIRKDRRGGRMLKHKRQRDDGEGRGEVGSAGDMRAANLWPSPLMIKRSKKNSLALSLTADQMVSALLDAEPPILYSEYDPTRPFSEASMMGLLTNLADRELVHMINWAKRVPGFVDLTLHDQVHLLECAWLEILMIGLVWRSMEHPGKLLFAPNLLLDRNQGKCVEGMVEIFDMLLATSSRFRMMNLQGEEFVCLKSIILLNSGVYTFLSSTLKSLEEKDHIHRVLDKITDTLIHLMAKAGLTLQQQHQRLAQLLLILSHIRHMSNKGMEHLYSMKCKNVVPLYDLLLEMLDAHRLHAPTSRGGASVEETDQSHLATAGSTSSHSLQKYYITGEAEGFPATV

Assay [6] deals with Glucocorticoid receptor (Homo sapiens) (UniProt P04150). The assay can be described thus: qHTS assay for small molecule antagonists of glucocorticoid receptor signaling (AID 588533; active = well fitted inhibition curve with a large enough effect in the signal ratio, with a control signal flat, not every such curve was filed as active; the % refers to the signal ratio;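 note: cells stimulated with 2 nM dexamethasone as agonist; % is set by controls: 0 for no effect and ±100 for the full control effect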). The following applies: HeLa MMTV-bla, GRE beta-lactamase ratio, antagonist mode, 18 h; series mostly up to 76.8 µM. The gist of the method:
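Antagonist-mode qHTS: compound titrations added to GRE-bla HeLa cells, then dexamethasone 2 nM final; 18 h, 37 C. CCF4 FRET fluorescence normalized to dexamethasone and DMSO; IC50 from Hill fit.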

In assay [7] the target is Peroxisome proliferator-activated receptor gamma (Homo sapiens) (UniProt P37231). The assay can be described thus: qHTS assay for small molecule agonists of peroxisome proliferator-activated receptor gamma signaling (AID 588536; active = well fitted curve in the direction sought with a large enough effect in the signal ratio, with a control signal flat, not every such curve was filed as active; the % refers to the signal ratio;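 note: 0% = DMSO basal wells and 100% = rosiglitazone at 2 µM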). The conditions noted are these: HEK293 PPARg-UAS-bla, beta-lactamase ratio, 16 h, percent of rosiglitazone response, DMSO as zero; series mostly up to 76.7 µM. An outline of the steps:
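Cells were plated and held 6–6.5 h at 37 C, then compounds were added as a titration series. After a further 16 h, CCF4 dye was loaded for 2 h at room temperature and emission at 460/530 nm recorded.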

Assay [8] in a line: qHTS assay for cell viability of HEK293 cells (AID 743288). Note: % is set by controls: 0 for no effect and ±100 for the full control effect; nearly all actives have a fitted effect of over 50% in size. The conditions noted are these: ATP luminescence (CellTiter-Glo), 18 h; max response: stronger effect = lower value. An outline of the steps:
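Readout is luciferase-coupled ATP content (CellTiter-Glo luminescence, 30 min room temperature) as a measure of metabolically competent cells. Parental HEK293 cells were plated 5 h or more before compound addition, then treated 18 h at 37 C.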

Assay [9] in a line: Cell Viability - LYMP2-013 (AID 970).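 Note: 0% = DMSO only and full inhibition = tetraoctylammonium bromide control; nearly all actives have a fitted effect of over 55% in size.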 The conditions noted are these: LYMP2-013 lymphoblastoid cells viability; series mostly up to 92.2 µM. An outline of the steps:
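Cytotoxicity is scored as a concentration-dependent drop in intracellular ATP in human lymphoblastoid cells after 24 hr compound exposure at 37 C. ATP is quantified by luciferase luminescence, and AC50 values come from Hill-equation modeling.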

Assay [10] in a line: Cell Viability - LYMP2-012 (AID 982).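 Note: cellular ATP by luciferase luminescence where a drop means cytotoxicity; cells exposed to compound for one day before reading; 0% = DMSO only and full loss = 92 µM tetraoctylammonium bromide; nearly all actives have a fitted effect of over 55% in size.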 The following applies: LYMP2-012 lymphoblastoid cell viability qHTS; series mostly up to 92.2 µM.
Assay [11] in a line: Cell Viability - LYMP2-020 (AID 986).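 Note: plate controls were DMSO only for no effect and tetraoctylammonium bromide at 92 µM for full effect; nearly all actives have a fitted effect of over 55% in size.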 The following applies: series mostly up to 92.2 µM. An outline of the steps: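 Seed 2500 cells per well and incubate 5 hr at 37 C. Add compounds at a concentration series and incubate 24 hr at 37 C. Add CellTiter-Glo, wait 30 min at RT, read luminescence, and fit a Hill curve for AC50.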
Assay [12] in a line: qHTS assay for small molecule antagonists of peroxisome proliferator-activated receptor delta signaling (AID 588535; active = well fitted inhibition curve with a large enough effect in the signal ratio, with a control signal flat, not every such curve was filed as active; the % refers to the signal ratio;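 for max response: cells co-treated with a PPAR-delta agonist as stimulator during compound exposure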). The conditions noted are these: HEK293T PPARd-UAS-bla, beta-lactamase FRET ratio, 18 h; 460 nm channel. An outline of the steps: (§1)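 Titrations were run on PPAR-delta-UAS-bla HEK293T cells in charcoal/dextran-stripped serum, incubated 18 h at 37 C. CCF4 fluorescence (460/530 nm) after 2 h RT; Hill equation yields IC50 and maximal response.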

Assay [13] concerns the target Peroxisome proliferator-activated receptor delta (Homo sapiens) (UniProt Q03181). The assay is described as above. The following applies: HEK293T PPARd-UAS-bla, beta-lactamase FRET ratio, 18 h; series mostly up to 76.7 µM. An outline of the steps:
as §1

The nature of assay [14]: qHTS assay to identify small molecules that stimulate interleukin-8 (IL-8) secretion (AID 651758; active = well fitted activation curve with a large enough effect in the signal ratio; the % refers to the signal ratio; note: 0% is about no effect). The conditions noted are these: HTRF ratio (665/615); series mostly up to 92.2 µM. The gist of the method:
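Secreted IL-8 measured homogeneously by TR-FRET (two labelled anti-IL-8 antibodies, 1-3 h at room temperature) after a 16 h, 37 C compound treatment of THP-1 cells at 2000 cells/well.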

Assay [15] in a line: MultiTox-Fluor Cytotoxicity Assay - LYMP1-002 - Live Cells (AID 955).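 Note: cells exposed to compound for 16 hours; % is set by controls: 0 for no effect and ±100 for the full control effect.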 The following applies: LYMP1-002 lymphoblastoid live-cell protease fluorescence viability; series mostly up to 46.1 µM. The gist of the method: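 Cells were seeded at 2500 per well and incubated 5 hr. Compounds were then added for 16 hr at 37 C, followed by MultiTox-Fluor reagent for 60 min at room temperature and fluorescence reading of viable-cell protease signal.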

Assay [16] addresses Peroxisome proliferator-activated receptor gamma (Homo sapiens) (UniProt P37231). The assay can be described thus: qHTS assay for small molecule antagonists of peroxisome proliferator-activated receptor gamma signaling (AID 588537; active = well fitted inhibition curve with a large enough effect in the signal ratio, with a control signal flat, not every such curve was filed as active; the % refers to the signal ratio;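 note: reporter cells co-stimulated with 50 nM rosiglitazone agonist during compound treatment; % of control where 0% means no effect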). The conditions noted are these: HEK293 PPARg-UAS-bla, beta-lactamase ratio, antagonist mode; series mostly up to 76.8 µM. The gist of the method:
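Antagonist-mode β-lactamase reporter screen run as a titration series. HEK293 PPARγ-UAS-bla cells are stimulated with rosiglitazone (50 nM final) for 16 h, then CCF4 is read at 460/530 nm. Data are scaled between DMSO and rosiglitazone and fitted to the Hill equation.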

The nature of assay [17]: Cell Viability - LYMP1-002 - Assay at 16 hr (AID 948).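 Note: 0% = DMSO alone and full effect = 92 µM tetraoctylammonium bromide.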 The following applies: LYMP1-002 lymphoblastoid cell viability; series mostly up to 92.2 µM. The gist of the method: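 ATP luminescence (CellTiter-Glo) was measured after 16 hr compound exposure at 37 C of 2500 lymphoblastoid LYMP1-002 cells per well. Concentration-response curves were fitted with the Hill equation to give AC50.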

The nature of assay [18]: Cell Viability - LYMP2-007 (AID 979).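 Note: cells exposed to compound for 24 h before reading; 0% = DMSO only and the negative end = 92 µM tetraoctylammonium bromide; nearly all actives have a fitted effect of over 60% in size.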 The conditions noted are these: LYMP2-007 lymphoblastoid cell viability; series mostly up to 92.2 µM. The gist of the method:
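Cells are seeded at 2500 per well and rested 5 hr. Compounds are then added over a concentration series for 24 hr at 37 C. CellTiter-Glo is added for 30 min at room temperature before luminescence reading.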

Assay [19] concerns the target Estrogen receptor (Homo sapiens) (UniProt P03372). The assay can be described thus: qHTS assay for small molecule agonists of estrogen receptor alpha signaling (AID 588514; calls by dose curve;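 note: 0% = vehicle only and 100% = reference agonist; nearly all actives have a fitted effect of over 70% in size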). The conditions noted are these: ER-alpha-UAS-bla HEK293, beta-lactamase ratio, 18 h; series mostly up to 76.8 µM. An outline of the steps: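 Efficacy is expressed against 20 nM 17-beta-estradiol (100%) and DMSO basal (0%); EC50 from Hill equation. Assay: beta-lactamase reporter in ER-alpha-UAS-bla HEK 293 cells, 18 h compound incubation, CCF4 detection.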

In assay [20] the target is Mitogen-activated protein kinase 10 (Mus musculus) (UniProt Q61831). The assay can be described thus: JNK3 AlphaScreen Assay (AID 530; active = well fitted curve in either direction with a large enough effect, not every such curve was filed as active;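 note: kinase came from lysate of stimulated human HepG2 cells; signal reports phosphorylation of biotinylated GST-cJun 1-79 at Ser73 with 10 µM ATP; % is set by controls: 0 for no effect and ±100 for the full control effect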). The following applies: JNK3 lysate, c-Jun phosphorylation; series mostly up to 11.4 µM. The gist of the method:
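qHTS titrations with 15 min compound pre-incubation before adding ATP (10 uM final). Read-out: AlphaScreen of Ser73-phosphorylated biotin-GST-cJun using HepG2 lysate JNK3 activated by IL-1β and TNFα.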
(In Alpha technology, singlet oxygen from a donor bead excites a nearby acceptor bead.)

“And” between values parts separate entries of the source, which are not always exact repeats. Identical values can stand only once. Inconclusive results are not listed. The source made the active and inactive calls. Unless noted, calls come from the whole dose curve; as a rule, active = well fitted curve in the direction sought with a large enough effect; inconclusive = small, poorly fitted or top-dose-only effect, or another doubt; inactive = no such curve, though single readings can be large; an effect the other way counts as inactive or inconclusive.

Chain of Peroxisome proliferator-activated receptor delta (Homo sapiens) (Q03181 whole entry, looked up): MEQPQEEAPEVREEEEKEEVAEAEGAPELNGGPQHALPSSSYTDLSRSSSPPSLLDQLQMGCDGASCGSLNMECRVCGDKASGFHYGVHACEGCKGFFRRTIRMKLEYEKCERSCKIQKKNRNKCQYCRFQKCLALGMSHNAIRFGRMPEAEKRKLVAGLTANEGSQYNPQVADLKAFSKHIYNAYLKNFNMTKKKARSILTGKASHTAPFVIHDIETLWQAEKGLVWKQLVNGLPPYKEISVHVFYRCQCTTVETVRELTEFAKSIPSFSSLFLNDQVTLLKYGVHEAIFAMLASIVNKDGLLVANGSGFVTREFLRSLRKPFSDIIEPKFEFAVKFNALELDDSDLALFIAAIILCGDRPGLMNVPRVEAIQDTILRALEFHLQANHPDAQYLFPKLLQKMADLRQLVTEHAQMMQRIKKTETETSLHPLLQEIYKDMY
Chain of Glucocorticoid receptor (Homo sapiens) (P04150 whole entry, looked up): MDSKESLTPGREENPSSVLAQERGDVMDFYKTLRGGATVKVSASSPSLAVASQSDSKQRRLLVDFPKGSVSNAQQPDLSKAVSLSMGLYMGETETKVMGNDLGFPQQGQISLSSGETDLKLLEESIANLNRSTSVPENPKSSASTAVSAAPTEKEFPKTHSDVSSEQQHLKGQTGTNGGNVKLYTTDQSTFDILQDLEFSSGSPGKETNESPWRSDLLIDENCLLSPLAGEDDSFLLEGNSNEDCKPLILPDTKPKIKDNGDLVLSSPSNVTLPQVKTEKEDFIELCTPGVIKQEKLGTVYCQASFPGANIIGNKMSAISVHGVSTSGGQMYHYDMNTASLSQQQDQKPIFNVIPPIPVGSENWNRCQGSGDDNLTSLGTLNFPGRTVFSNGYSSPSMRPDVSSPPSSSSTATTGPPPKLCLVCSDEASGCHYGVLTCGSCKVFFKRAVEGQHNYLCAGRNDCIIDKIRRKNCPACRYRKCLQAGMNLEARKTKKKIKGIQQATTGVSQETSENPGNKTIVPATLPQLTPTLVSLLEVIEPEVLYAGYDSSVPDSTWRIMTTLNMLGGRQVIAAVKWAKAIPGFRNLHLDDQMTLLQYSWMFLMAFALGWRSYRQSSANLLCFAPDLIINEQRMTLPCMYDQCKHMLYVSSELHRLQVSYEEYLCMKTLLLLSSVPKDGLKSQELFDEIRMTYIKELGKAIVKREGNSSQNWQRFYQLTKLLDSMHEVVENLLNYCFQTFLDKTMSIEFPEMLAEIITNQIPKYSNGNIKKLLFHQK
Chain of Peroxisome proliferator-activated receptor gamma (Homo sapiens) (P37231 whole entry, looked up): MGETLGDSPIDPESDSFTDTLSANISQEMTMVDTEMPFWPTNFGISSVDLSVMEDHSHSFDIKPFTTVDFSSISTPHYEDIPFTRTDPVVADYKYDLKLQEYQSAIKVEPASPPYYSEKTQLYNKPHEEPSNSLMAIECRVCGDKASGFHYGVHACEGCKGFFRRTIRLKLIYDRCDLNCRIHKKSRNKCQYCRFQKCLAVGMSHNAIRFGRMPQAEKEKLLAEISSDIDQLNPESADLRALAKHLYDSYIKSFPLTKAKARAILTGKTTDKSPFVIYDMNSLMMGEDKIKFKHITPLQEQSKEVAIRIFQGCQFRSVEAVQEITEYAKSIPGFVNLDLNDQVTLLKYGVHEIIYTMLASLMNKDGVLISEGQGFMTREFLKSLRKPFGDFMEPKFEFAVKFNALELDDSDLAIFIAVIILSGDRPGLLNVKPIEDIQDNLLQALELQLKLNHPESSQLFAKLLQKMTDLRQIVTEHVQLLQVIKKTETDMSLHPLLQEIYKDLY

For the compound `Cc1cc(=O)oc2cc(O)cc(O)c12`, the caspase-3 activation in [1] was -0.488% (inactive). For the same compound, the Potency entry in assay [2], in assay [3], in assay [4] and in assay [6] was “inactive” in each case. For the same compound, the outcome in assay [5] and in [7] was inactive. Besides, the max response in [8] was -8.02% (inactive).

For the compound `c1cc2c3c(c1)ccc1cccc(c13)C2`, the caspase-3 activation in assay [1] is -1.87% (inactive). Moreover, the Potency result in [2], in assay [9], in assay [10], in assay [11], in assay [4] and in assay [14] was “inactive” in each case. Also, the max response in [12] came out at 4.88%. Further, the result in [13] was inactive.

For `CN(C)c1ccc(Cc2ccc(N(C)C)cc2)cc1`, the compound was classed as inactive in assay [15], in assay [13] and in assay [7]. In addition, the Potency entry in assay [9], in assay [10], in [4], in assay [6] and in [16] was “inactive” each time. Also, in assay [12], the max response was 11.4% and 3.82%.

As to `Nc1ccc2c(c1)C(=O)c1ccccc1C2=O`, the Potency entry in assay [17], in [3], in assay [18], in [11] and in assay [6] was “inactive” throughout. Besides, the result in [15], in assay [5], in [13] and in [7] was inactive. In addition, the max response was -6.52% in [12]; -13.3% (inactive) and -4.81% (inactive) in [8].

For the compound `CCCCOC(=O)COc1ccc(Cl)cc1Cl`, the Potency entry in assay [9], in [3], in [18], in assay [10], in [4] and in [16] was “inactive” in each case. In assay [14], the Potency result is “inactive”. In addition, the outcome in assay [7] was inactive.

With `CCc1ccc(C(c2ccc(CC)cc2)C(Cl)Cl)cc1`, the Potency entry in [17], in [18], in assay [10], in [11], in assay [4] and in assay [19] was “inactive” in each case. Further, the Potency result in assay [6] was “inactive”. For the same compound, the result in [5] was inactive.

Consider `CCCCCCCC/C=C\CCCCCCCC(=O)N(CCO)CCO`, for which the Potency result in [20], in assay [17], in assay [2], in assay [3], in assay [18] and in assay [10] was “inactive” each time. Further, the Potency result in assay [19] was “inactive”. Further, the compound was classed as inactive in assay [15] and in assay [13]. For the same compound, the results for the max response in [12] and in [8] were 92.2% and -16% (inactive), respectively.
